# Inconclusive results are not listed. Active and inactive are the calls of the source.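 How the source made its calls, unless noted: active means differentiation response of at least 50%, scaled between solvent and reference control, from cells with both markers; inactive means the rest.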
# Columns and labels:
# [1] = yeast TOR pathway RPL19A-GFP modulators, primary screen, cell-based, S. cerevisiae, multiplex flow cytometry (AID 1862; in the data active means percent of DMSO control GFP below about 86%;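 further: lower values mimic rapamycin by blocking the RPL19A rise seen in DMSO cells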); details: S. cerevisiae RPL19A-GFP strain, flow cytometry fluorescence, 3 h; at 10 µM; stronger effect = lower value
# [2] = modulators of MEP2-GFP levels in yeast, primary screen, S. cerevisiae, multiplex flow cytometry (AID 1867;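 active means GFP response, as percent of the DMSO control, above the screen-wide mean plus 3 SD, about 139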;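 further: median GFP channel fluorescence of barcode-gated MEP2-GFP cells measured by flow cytometry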); details: S. cerevisiae MEP2-GFP strain, 3 h, at 10 µM, stronger effect = higher value, 100% means same as DMSO wells
# [3] = modulators of CIT2-GFP expression in yeast, primary screen, S. cerevisiae, GFP fusion, multiplex flow cytometry (AID 1870;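 active means percent response above a set limit, the screen-wide mean plus 3 SD, cut at about 130% in these data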;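 further: barcoded CIT2-GFP strain pooled with four other GFP strains with rapamycin as positive control; median GFP fluorescence per well over plate mean of DMSO wells so 100% = DMSO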); details: 3 h, at 10 µM, stronger effect = higher value
# [4] = modulators of LAP4-GFP expression in yeast, primary screen, S. cerevisiae, multiplex flow cytometry (AID 1873;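 active means GFP signal, as percent of the solvent control, above the screen mean plus 3 SD, about 149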); details: 3 h, at 10 µM, stronger effect = higher value
# [5] = modulators of AGP1-GFP expression in yeast TOR pathway, primary screen, cell-based, multiplex flow cytometry, S. cerevisiae (AID 1887;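 active means GFP signal above the screen-wide mean plus 3 SD, that is over about 124.5% of the solvent control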;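 further: AGP1-GFP fusion strain of S. cerevisiae within a five-strain barcoded multiplex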); details: 3 h, at 10 µM, stronger effect = higher value
# [6] = inhibitors of CD8+ T cell-vesicle binding, pilot screen, LFA-1/ICAM-1 modulator project, MLPCN validation set, flow cytometry (AID 2523;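 active means response below a set limit, under 55% cells CD8-positive and vesicle-bound, and CD8 cells' 90th-percentile brightness under 279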;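 on vesicle binding response: mean PE anti-B7-1 fluorescence of CD8+ cells relative to row control; 100% = QL9-loaded vesicles with DMSO vehicle in the same plate row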); details: 2C mouse CD8+ T cells, at 7 µM, stronger effect = lower value; double positive events: measured here: CD8+/vesicle+ event percentage
# [7] = target: Integrin beta-1 (Homo sapiens) + Integrin alpha-4 (Homo sapiens) (UniProt P13612+P05556); test: inhibition of HUTS-21 binding to VLA-4, pilot screen, VLA-4 allosteric modulator project, U937 cells, HUTS-21 mAb, flow cytometry, validation set (AID 2674;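 active means inhibition above 50%, about 3 SD of the validation set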;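 further: antibody binding induced by the VLA-4 ligand LDV present at three times its Kd; 0% = LDV ligand with antibody and no compound and 100% = antibody without LDV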); details: HUTS-21 LIBS mAb binding, at 6.7 µM, stronger effect = higher value, binding induced by LDV ligand
# [8] = superoxide lowering in aged yeast cells, pilot screen, validation compound set (AID 2706;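 active means superoxide response below 65% of plate, a cut near 3 SD across the whole screen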;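 further: yeast exposed to compound for one week at 30 degrees C before staining; 100% = mean of all compound wells on the same plate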); details: S. cerevisiae aging, superoxide DHE fluorescence; at 10 µM; stronger effect = lower value
# [9] = target: Beta-adrenergic receptor kinase 1 (Homo sapiens) (UniProt P25098); test: GRK2 binders displacing RNA aptamer, biochemical, validation, human GRK2, bead flow cytometry (AID 488806;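 active means aptamer binding inhibition above 30%, about 3 SD of noise from non-fluorescent compounds; inactive means inhibition at or below 30%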); details: bead-bound GRK2, FAM-aptamer displacement, at 10 µM, stronger effect = higher value
# [10] = target: Beta-2 adrenergic receptor (Homo sapiens) (UniProt P07550); test: beta2AR agonists driving receptor internalization, pilot screen, cell-based, FAP fluorogen, flow cytometry, validation set (AID 504459;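 active means percent response above 42, roughly 3 SD of non-fluorescent test compounds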;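 further: agonist-driven loss of surface beta2AR via internalization measured by FAP dye flow cytometry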); details: Am2.2-beta2AR cells, FAP surface receptor flow cytometry; at 10 µM; stronger effect = higher value
# [11] = target: AP-2 complex subunit beta (Homo sapiens) (UniProt P63010); test: inhibitors of arrestin peptide binding to AP2, pilot screen, biochemical, validation set, GST-AP2 beads, flow cytometry (AID 504541;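 active means inhibition above 54%, about 3 SD of non-fluorescent compounds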;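 further: AP2 carries R879A mutation and is captured from E. coli lysate; bead-bound FITC arrestin peptide fluorescence measuring arrestin peptide binding to AP2; 0% = DMSO wells and 100% = excess unlabeled arrestin peptide control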); details: FITC arrestin peptide, at 10 µM, stronger effect = higher value, AP2 beta2 appendage fragment, R879A mutant
# [12] = yeast V-ATPase proton transport modulators, S. cerevisiae, pHLuorin, HTS validation (AID 504600; in the data active means response above about 15%;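 further: plate controls were DMSO for no effect and reference compound for full effect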); details: S. cerevisiae pHLuorin cytosolic pH, at 10 µM, stronger effect = higher value
# [13] = system: anti-desmoglein-3 scFv antibody binding to human DSG3; test: inhibitors of anti-DSG3 scFv binding to DSG3, pilot screen, biochemical, validation compound set, bead-based, flow cytometry (AID 588368;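 active means binding below the plate cutoff, the plate median minus 3 SD, with a reading above zero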;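 further: signal is the median channel fluorescence of bead-bound GFP antibody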); details: Protein G beads, DSG3-Fc, scFv-GFP binding, at 10 µM, stronger effect = lower value
# [14] = inhibitors of fungal efflux pumps CDR1, CDR2, MDR1, pilot screen, validation compound set, multiplex, phenotypic (AID 588506;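 active means efflux inhibition above 0.42, the validation set average plus 4 SD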;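 further: Nile Red retained in cells so higher fluorescence means more efflux inhibition; 0 = negative control wells and 1 = enniatin B 25 µM full block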); details: S. cerevisiae pump-expressing triplex, Nile Red efflux flow cytometry; at 10 µM; stronger effect = higher value; the pumps come from Candida albicans
# [15] = target: ATP-binding cassette sub-family B member 6 (Homo sapiens) (UniProt Q9NP58); test: ABCB6 transporter inhibitors, pilot screen, K562-ABCB6 cells, flow cytometry, validation set (AID 588550;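 active means inhibition above the screen-wide mean plus 3 SD, about 51%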;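 further: 0% = DMSO wells and 100% = benzethonium chloride 70 µM positive control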); details: K562-ABCB6 porphyrin accumulation, 1 h, at 10 µM, stronger effect = higher value
# [16] = promoters of myeloid differentiation in arrested cells, primary screen, cell-based, GFP/MAC1 double positive, flow cytometry, validation set (AID 588685); details: ER-HoxA9 marrow cells, stronger effect = higher value, normalized: vehicle 0, fulvestrant 100;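 further: compound exposure lasts four days before antibody staining and flow analysis; 0% = DMSO wells and 100% = 5 µM fulvestrant positive control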
# Sequence of Integrin beta-1 (Homo sapiens) + Integrin alpha-4 (Homo sapiens) (P05556 whole entry, looked up): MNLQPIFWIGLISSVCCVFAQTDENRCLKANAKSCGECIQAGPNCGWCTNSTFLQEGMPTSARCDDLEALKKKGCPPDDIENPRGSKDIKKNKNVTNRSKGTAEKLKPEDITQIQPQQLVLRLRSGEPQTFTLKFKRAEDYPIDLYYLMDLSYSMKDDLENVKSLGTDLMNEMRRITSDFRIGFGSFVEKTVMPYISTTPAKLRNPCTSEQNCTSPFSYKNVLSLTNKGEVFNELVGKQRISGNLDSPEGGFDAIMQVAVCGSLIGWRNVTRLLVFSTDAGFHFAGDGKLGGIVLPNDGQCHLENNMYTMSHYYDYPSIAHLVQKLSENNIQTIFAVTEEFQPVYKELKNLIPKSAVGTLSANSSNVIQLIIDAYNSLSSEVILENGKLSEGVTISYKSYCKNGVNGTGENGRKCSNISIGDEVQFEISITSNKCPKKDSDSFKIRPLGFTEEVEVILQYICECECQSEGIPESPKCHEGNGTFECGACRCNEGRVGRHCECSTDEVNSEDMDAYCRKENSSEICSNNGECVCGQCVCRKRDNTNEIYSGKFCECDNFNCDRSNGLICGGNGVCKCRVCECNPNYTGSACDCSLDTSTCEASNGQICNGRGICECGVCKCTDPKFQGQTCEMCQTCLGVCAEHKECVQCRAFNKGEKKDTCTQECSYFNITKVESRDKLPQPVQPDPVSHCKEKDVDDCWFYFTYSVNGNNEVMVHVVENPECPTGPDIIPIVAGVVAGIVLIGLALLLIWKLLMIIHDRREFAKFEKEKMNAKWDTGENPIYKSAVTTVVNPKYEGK
# Sequence of Integrin beta-1 (Homo sapiens) + Integrin alpha-4 (Homo sapiens) (P13612 whole entry, looked up): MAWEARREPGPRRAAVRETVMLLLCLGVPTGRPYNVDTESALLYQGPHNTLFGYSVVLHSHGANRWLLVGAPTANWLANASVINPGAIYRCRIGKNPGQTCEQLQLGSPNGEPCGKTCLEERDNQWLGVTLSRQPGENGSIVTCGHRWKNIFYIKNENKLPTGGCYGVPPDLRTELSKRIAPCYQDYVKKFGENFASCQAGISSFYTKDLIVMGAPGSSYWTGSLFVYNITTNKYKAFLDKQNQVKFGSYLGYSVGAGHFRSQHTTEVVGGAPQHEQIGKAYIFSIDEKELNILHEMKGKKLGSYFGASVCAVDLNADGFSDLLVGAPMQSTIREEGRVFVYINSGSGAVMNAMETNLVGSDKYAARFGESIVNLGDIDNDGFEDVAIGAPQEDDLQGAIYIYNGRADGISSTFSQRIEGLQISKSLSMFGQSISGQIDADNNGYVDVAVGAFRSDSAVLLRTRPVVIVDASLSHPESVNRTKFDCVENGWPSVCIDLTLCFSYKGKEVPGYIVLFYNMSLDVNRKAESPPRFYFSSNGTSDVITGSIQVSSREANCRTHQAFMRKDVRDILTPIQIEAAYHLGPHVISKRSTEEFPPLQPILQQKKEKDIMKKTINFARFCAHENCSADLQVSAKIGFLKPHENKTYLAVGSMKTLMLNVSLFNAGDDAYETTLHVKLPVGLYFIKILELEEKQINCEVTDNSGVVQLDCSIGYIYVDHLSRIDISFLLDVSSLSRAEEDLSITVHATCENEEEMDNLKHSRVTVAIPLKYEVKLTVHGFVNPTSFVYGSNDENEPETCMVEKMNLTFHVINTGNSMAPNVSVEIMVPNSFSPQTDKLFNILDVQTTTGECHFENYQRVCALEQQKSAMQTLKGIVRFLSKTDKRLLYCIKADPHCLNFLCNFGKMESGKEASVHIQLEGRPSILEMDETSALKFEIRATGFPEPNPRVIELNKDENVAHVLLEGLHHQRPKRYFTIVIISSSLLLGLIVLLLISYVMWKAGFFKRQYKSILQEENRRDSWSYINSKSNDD
# Sequence of AP-2 complex subunit beta (Homo sapiens) (P63010 whole entry, looked up, the tested form may be a part, one chain of several): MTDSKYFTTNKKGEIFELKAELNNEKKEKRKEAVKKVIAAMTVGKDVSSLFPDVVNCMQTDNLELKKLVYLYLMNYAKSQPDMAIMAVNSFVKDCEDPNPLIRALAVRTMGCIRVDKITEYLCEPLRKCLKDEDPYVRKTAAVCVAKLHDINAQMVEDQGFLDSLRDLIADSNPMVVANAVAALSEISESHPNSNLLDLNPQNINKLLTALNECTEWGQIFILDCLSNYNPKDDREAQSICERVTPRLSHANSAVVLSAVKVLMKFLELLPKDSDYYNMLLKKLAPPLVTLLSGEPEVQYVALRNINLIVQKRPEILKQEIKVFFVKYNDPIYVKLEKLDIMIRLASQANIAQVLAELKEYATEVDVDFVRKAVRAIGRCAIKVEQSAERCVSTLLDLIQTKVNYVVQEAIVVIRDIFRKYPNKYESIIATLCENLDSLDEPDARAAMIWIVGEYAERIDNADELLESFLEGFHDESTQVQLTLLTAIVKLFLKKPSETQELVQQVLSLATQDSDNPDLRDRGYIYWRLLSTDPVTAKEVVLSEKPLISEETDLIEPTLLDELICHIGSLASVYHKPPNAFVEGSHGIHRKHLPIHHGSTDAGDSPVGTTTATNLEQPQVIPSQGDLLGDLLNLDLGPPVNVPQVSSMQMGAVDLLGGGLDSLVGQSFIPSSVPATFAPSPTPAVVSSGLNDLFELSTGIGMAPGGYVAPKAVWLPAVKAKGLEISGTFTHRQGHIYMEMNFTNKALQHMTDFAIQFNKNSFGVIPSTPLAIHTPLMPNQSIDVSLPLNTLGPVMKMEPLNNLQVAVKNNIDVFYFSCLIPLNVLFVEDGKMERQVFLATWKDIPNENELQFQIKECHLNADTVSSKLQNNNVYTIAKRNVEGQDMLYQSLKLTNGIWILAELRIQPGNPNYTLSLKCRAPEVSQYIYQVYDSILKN
# Sequence of ATP-binding cassette sub-family B member 6 (Homo sapiens) (Q9NP58 whole entry, looked up): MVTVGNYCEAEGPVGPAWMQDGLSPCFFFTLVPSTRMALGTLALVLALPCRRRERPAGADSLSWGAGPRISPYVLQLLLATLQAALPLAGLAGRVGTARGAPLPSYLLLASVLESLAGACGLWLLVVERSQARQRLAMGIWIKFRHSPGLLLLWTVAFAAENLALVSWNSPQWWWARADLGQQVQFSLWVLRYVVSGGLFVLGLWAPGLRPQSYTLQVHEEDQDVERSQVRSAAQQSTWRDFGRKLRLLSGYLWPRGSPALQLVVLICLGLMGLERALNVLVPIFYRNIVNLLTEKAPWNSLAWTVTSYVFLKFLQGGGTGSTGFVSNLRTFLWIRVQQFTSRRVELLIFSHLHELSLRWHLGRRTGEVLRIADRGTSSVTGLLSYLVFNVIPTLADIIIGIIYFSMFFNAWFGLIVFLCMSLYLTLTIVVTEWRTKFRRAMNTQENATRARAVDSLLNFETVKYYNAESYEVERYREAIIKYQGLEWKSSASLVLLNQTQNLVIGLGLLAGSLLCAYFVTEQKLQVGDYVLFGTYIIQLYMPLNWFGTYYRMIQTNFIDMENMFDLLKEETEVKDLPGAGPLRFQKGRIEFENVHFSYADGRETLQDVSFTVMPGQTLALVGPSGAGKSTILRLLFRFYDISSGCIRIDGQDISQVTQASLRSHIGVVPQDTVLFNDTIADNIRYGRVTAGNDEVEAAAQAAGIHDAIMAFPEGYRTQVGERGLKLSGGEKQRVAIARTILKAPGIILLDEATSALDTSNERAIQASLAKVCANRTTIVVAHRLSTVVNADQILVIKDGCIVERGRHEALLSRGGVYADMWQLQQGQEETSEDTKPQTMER
# Sequence of Beta-adrenergic receptor kinase 1 (Homo sapiens) (P25098 whole entry, looked up): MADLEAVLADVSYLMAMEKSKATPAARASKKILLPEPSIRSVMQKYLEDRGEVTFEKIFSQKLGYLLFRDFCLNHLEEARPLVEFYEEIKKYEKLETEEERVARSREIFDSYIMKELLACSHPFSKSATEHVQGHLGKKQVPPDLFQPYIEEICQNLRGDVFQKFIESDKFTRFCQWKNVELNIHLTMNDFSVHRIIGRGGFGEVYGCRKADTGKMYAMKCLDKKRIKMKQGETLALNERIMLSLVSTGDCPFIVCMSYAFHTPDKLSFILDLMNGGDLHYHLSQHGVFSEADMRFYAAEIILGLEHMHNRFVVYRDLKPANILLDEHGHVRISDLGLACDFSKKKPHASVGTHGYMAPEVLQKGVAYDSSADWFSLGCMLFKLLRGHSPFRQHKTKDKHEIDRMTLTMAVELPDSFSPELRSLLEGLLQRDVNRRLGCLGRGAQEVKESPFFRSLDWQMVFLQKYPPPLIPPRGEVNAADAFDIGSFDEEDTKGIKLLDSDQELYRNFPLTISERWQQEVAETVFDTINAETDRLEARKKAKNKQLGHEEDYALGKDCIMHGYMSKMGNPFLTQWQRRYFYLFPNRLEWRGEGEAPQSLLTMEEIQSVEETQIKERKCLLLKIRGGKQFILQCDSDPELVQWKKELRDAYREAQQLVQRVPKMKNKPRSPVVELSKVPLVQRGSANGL
# Sequence of Beta-2 adrenergic receptor (Homo sapiens) (P07550 whole entry, looked up): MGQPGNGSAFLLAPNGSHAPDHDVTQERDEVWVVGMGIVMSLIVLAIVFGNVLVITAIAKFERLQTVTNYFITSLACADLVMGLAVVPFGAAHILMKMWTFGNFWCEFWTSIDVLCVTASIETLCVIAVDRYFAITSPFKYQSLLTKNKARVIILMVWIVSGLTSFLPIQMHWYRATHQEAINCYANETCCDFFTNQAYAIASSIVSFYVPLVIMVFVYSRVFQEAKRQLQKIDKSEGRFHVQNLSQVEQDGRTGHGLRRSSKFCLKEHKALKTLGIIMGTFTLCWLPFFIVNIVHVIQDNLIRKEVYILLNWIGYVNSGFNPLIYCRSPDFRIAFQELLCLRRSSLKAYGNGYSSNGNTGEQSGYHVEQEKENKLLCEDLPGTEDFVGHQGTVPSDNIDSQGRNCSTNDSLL
Compound,percent of DMSO control GFP [1],GFP response vs DMSO [2],percent response of DMSO control [3],GFP response vs DMSO [4],"GFP response, % of DMSO [5]",double positive events [6] [%],vesicle binding response [6],inhibition [7],superoxide response (% of plate) [8],aptamer binding inhibition [9],response [10],inhibition [11],response [12],binding (% of control) [13],efflux inhibition (fraction of control) [14],inhibition [15],differentiation response [16]
c1ccc(Cn2ncc3c(Nc4ccccc4)ncnc32)cc1,96.7% (inactive),106% (inactive),103% (inactive),117% (inactive),107% (inactive),63.6,244% (inactive),9.95% (inactive),121% (inactive),-1% (inactive),-42.2% (inactive),9.49% (inactive),3.17% (inactive),101% (inactive),0.08 (inactive),2% (inactive),-8.93% (inactive)
CC1(C)CC(C(CC(=O)O)c2ccccc2)CCO1 (stereo not drawn),97.6% (inactive),103% (inactive),99.6% (inactive),109% (inactive),102% (inactive),58.1,155% (inactive),-1.79% (inactive),99.7% (inactive),0% (inactive),-5.23% (inactive),48.1% (inactive),-5.35% (inactive),95.7% (inactive),0.05 (inactive),2% (inactive),37.6% (inactive)
COc1ccccc1C(CCN(Cc1ccccc1)C(C)=O)c1ccco1 (stereo not drawn),91.5% (inactive),130% (inactive),103% (inactive),78.7% (inactive),88% (inactive),56.4,145% (inactive),8.4% (inactive),122% (inactive),6% (inactive),-11.5% (inactive),2.58% (inactive),0.45% (inactive),102% (inactive),0.12 (inactive),15% (inactive),1.64% (inactive)
COC(=O)c1cc(Br)c(=O)n(CCc2ccc(O)cc2)c1,95.2% (inactive),109% (inactive),93.9% (inactive),123% (inactive),99.7% (inactive),57.8,234% (inactive),6.4% (inactive),103% (inactive),5% (inactive),-13.9% (inactive),4.99% (inactive),-0.03% (inactive),96.8% (inactive),-0.17 (inactive),8% (inactive),-10.4% (inactive)
CC(C)(C)n1c(=O)[nH]c2c(c1=O)CCC2,105% (inactive),103% (inactive),98.3% (inactive),113% (inactive),110% (inactive),61.8,205% (inactive),8.25% (inactive),98.5% (inactive),0% (inactive),-17.6% (inactive),66.2% (active),7.46% (inactive),100% (inactive),0.08 (inactive),-3% (inactive),-12.9% (inactive)
CN1C(C(=O)Nc2ccccn2)=C(O)c2ccccc2S1(=O)=O,101% (inactive),103% (inactive),86.1% (inactive),106% (inactive),97.6% (inactive),63.2,383% (inactive),-13.9% (inactive),104% (inactive),1% (inactive),-12.3% (inactive),-12.3% (inactive),-0.85% (inactive),100% (inactive),-0.07 (inactive),26% (inactive),14.9% (inactive)
CCOC(=O)C1=C(N)Oc2c(c(=O)[nH]c3ccccc23)C1c1ccccc1 (stereo not drawn),100% (inactive),106% (inactive),91% (inactive),112% (inactive),107% (inactive),57.2,179% (inactive),0.94% (inactive),103% (inactive),6% (inactive),3.69% (inactive),1.81% (inactive),1.75% (inactive),104% (inactive),0.01 (inactive),7% (inactive),-0.8% (inactive)
COc1ccc(NC(=O)CC(c2ccccc2)c2ccco2)cc1 (stereo not drawn),103% (inactive),97.2% (inactive),105% (inactive),86.8% (inactive),96.8% (inactive),62.8,164% (inactive),-15% (inactive),91.5% (inactive),2% (inactive),-5.85% (inactive),-3.8% (inactive),3.58% (inactive),100% (inactive),-0.07 (inactive),3% (inactive),1.22% (inactive)
O=C(O)C1CSC(c2ccco2)N1 (stereo not drawn),102% (inactive),103% (inactive),102% (inactive),120% (inactive),124% (inactive),60.6,168% (inactive),-19% (inactive),100% (inactive),33% (active),-18.6% (inactive),10% (inactive),-1.58% (inactive),99.5% (inactive),0.04 (inactive),2% (inactive),-2.03% (inactive)
